# Results published in PubChem BioAssay (Tox21).
# Several values for one entry are separate records, joined by “and”; a condition that tells them apart may be missing. Identical values can stand only once. Results filed as inconclusive are left out. A call without a number means that no potency is given here. Some compounds were tested as several samples or in several runs, with calls that do not always agree. Activity calls are given as the source filed them. Unless noted, the call rests on the fitted dose curve; in most records, active means well fitted curve in the direction sought with a large enough effect in the repeat runs; inconclusive means weak or mixed curves; inactive means no such curve, though single readings can be large; an effect the other way counts as inactive or inconclusive.
# Experiments:
# [1] = qHTS RealTime-Glo MT Cell Viability Assay in HEK293 cells - 0 hour (AID 1224880); further: top concentration of the series differs between compounds; nearly all actives have a fitted effect of over 45% in size
# Method in brief: (§1)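 Kinetic, non-lysing viability readout. Seed HEK293 (600/well) with reagent, incubate 5 h at 37 C/5% CO2, pin 23 nL compound in DMSO, incubate at 37 C, read luminescence at 0, 8, 16, 24, 32, 40 h.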
# [2] = A CellTox Green Cytotoxicity Assay to monitor cytotoxicity in HEK293 cells - 32 hour (AID 1224881); further: nearly all actives have a fitted effect of over 40% in size; further: potency means the concentration at half of the fitted maximal effect
# Method in brief: (§2)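 Real-time, in one plate: 600 HEK293 cells/well with dead-cell DNA dye, pinned compound after 5 h, 37 C incubation over 40 h; viable cells give no appreciable fluorescence.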
# [3] = A CellTox Green Cytotoxicity Assay to monitor cytotoxicity in HepG2 cells - 32 hour (AID 1224883); further: nearly all actives have a fitted effect of over 50% in size; further: potency means the concentration at half of the fitted maximal effect
# Method in brief: (§3)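 Cytotoxicity was tracked as dead-cell DNA fluorescence in HepG2 cells treated with test compounds at 37 C; each time-point value comes from one kinetic series spanning 0, 8, 16, 24, 32 and 40 h.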
# [4] = qHTS RealTime-Glo MT Cell Viability Assay in HepG2 cells - 16 hour (AID 1224885); further: nearly all actives have a fitted effect of over 50% in size
# Method in brief: (§4)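 HepG2 cells were seeded at 600 cells/well together with NanoLuc luciferase and a cell-permeant prosubstrate, preincubated 5 h at 37 C/5% CO2, then pin-dosed with compounds in DMSO. Nonlytic luminescence from viable cells was read at each time point.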
# [5] = qHTS RealTime-Glo MT Cell Viability Assay in HEK293 cells - 8 hour (AID 1224887); further: nearly all actives have a fitted effect of over 50% in size; further: potency means the concentration at half of the fitted maximal effect
# Method in brief: as §1
# [6] = A CellTox Green Cytotoxicity Assay to monitor cytotoxicity in HEK293 cells - 16 hour (AID 1224888); further: nearly all actives have a fitted effect of over 35% in size
# Method in brief: as §2
# [7] = qHTS RealTime-Glo MT Cell Viability Assay in HepG2 cells - 0 hour (AID 1224889); further: nearly all actives have a fitted effect of over 50% in size
# Method in brief: as §4
# [8] = A CellTox Green Cytotoxicity Assay to monitor cytotoxicity in HepG2 cells - 8 hour (AID 1224890); further: nearly all actives have a fitted effect of over 45% in size
# Method in brief: as §3
# [9] = qHTS assay to identify small molecule antagonists of the estrogen receptor alpha (ER-alpha) signaling pathway using the BG1 cell line in the presence of 0.1 nM 17-beta-estradiol - cell viability counter screen (AID 1259241); further: nearly all actives have a fitted effect of over 40% in size
# Method in brief: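 Estradiol-stimulated (0.1 nM) VM7Luc4E2 cells exposed to compounds 22 hr; viability measured by fluorescence of cleaved CellTiter-Fluor substrate after 30 min.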
# [10] = qHTS assay to identify small molecule antagonists of the androgen receptor (AR) signaling pathway using the MDA cell line in the presence of 0.5 nM R1881 - cell viability counter screen (AID 1259242); further: nearly all actives have a fitted effect of over 45% in size; further: potency means the concentration at half of the fitted maximal effect
# Method in brief: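 Cells seeded at 3,000/well and allowed 5 hr at 37C, 0% CO2 before compound transfer and R1881 (0.5 nM final) addition; 16 hr later, live-cell protease fluorescence indicated cytotoxicity.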
# [11] = qHTS assay to identify small molecule HDAC inhibitors (AID 1259364); further: potency means the concentration at half of the fitted maximal effect;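 further: wild-type HCT-116 cells with endogenous class I/II HDAC activity; nearly all actives have a fitted effect of over 45% in size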
# Method in brief: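 HCT-116 wt cells, 1,500/well, overnight attach. Compounds (DMSO) 2 h, 37 °C. HDAC-Glo I/II, 30 min RT. Luminescence.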
# [12] = qHTS assay to identify small molecule HDAC inhibitors - cell viability counter screen (AID 1259365)
# Method in brief: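 After overnight seeding at 1,500 cells per well, wild-type HCT-116 cultures took up compounds in DMSO for 2hr at 37 C. Viable cell content came from luminescence with CellTiter-Glo.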
# [13] = molecular target: Estrogen receptor (Homo sapiens) (UniProt P03372); test: qHTS assay to identify small molecule antagonists of the estrogen receptor alpha (ER-alpha) signaling pathway using the BG1 cell line in the presence of 0.1 nM 17-beta-estradiol (AID 1259244); further: nearly all actives have a fitted effect of over 50% in size; further: potency means the concentration at half of the fitted maximal effect
# Sequence of Estrogen receptor (Homo sapiens) (P03372 whole entry, looked up): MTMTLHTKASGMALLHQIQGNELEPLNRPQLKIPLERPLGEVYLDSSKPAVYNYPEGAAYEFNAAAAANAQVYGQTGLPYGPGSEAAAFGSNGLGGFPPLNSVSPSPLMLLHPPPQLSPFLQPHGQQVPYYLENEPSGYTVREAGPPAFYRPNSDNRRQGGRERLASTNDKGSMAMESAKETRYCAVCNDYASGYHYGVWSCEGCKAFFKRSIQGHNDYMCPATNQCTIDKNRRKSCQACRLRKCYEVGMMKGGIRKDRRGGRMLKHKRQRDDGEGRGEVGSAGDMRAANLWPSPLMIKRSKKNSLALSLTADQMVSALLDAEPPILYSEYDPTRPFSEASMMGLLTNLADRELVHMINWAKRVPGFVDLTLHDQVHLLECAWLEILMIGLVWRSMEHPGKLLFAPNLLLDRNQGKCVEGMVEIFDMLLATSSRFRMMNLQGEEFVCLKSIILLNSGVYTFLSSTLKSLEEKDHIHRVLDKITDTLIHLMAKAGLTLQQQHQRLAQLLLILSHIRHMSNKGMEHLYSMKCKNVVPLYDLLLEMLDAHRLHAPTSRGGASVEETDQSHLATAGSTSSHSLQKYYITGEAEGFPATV
# Method in brief: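 Luciferase signal from VM7Luc4E2 ERE-reporter cells, co-dosed with test compound and 0.1 nM final 17beta-estradiol for 22 h, read with ONE-Glo.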
# [14] = qHTS assay to identify small molecule agonists of the sonic hedgehog signaling (Shh) pathway - cell viability counter screen (AID 1259366); further: nearly all actives have a fitted effect of over 50% in size; further: potency means the concentration at half of the fitted maximal effect
# Method in brief: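 Same-well cytotoxicity read. Gli1-Luc reporter 3T3 cells; compounds 24hr, 37C/5% CO2; CellTiter-Fluor fluorescence.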
# [15] = qHTS assay to identify small molecule antagonists of the sonic hedgehog signaling (Shh) pathway - cell viability counter screen (AID 1259367); further: nearly all actives have a fitted effect of over 55% in size; further: potency means the concentration at half of the fitted maximal effect
# Method in brief: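 Tox21 library chemicals were tested on a Gli1-Luc NIH/3T3 clone (2,000 cells/well) stimulated by conditioned medium; viability was quantified as fluorescence from CellTiter-Fluor reagent added at 23 hr.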
# [16] = A CellTox Green Cytotoxicity Assay to monitor cytotoxicity in HepG2 cells - 0 hour (AID 1224882); further: nearly all actives have a fitted effect of over 35% in size
# Method in brief: as §3
# [17] = A CellTox Green Cytotoxicity Assay to monitor cytotoxicity in HEK293 cells - 8 hour (AID 1224884); further: nearly all actives have a fitted effect of over 35% in size
# Method in brief: as §2
# [18] = qHTS RealTime-Glo MT Cell Viability Assay in HEK293 cells - 24 hour (AID 1224886); further: nearly all actives have a fitted effect of over 50% in size; further: potency means the concentration at half of the fitted maximal effect
# Method in brief: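 HEK293 cells were seeded at 600 cells/well together with NanoLuc luciferase and cell-permeant prosubstrate, preincubated 5 h at 37 C/5% CO2, then given compound in DMSO by pintool. Luminescence from viable-cell prosubstrate reduction was read repeatedly over 40 h.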
# [19] = qHTS assay to identify small molecule phospholipidosis (PLD) inducers (AID 1259344; active means well fitted curve in the direction sought with a large enough effect; an effect the other way counts as inactive or inconclusive)
# Method in brief: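 Image-based: LipidTOX Red pit count/intensity per well and per cell; HepG2, 24 h compound at 37 C, PFA fixation, Hoechst counterstain.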
# [20] = molecular target: Androgen receptor (Homo sapiens) (UniProt P10275); test: qHTS assay to identify small molecule antagonists of the androgen receptor (AR) signaling pathway using the MDA cell line in the presence of 0.5 nM R1881 (AID 1259243); further: nearly all actives have a fitted effect of over 50% in size
# Sequence of Androgen receptor (Homo sapiens) (P10275 whole entry, looked up): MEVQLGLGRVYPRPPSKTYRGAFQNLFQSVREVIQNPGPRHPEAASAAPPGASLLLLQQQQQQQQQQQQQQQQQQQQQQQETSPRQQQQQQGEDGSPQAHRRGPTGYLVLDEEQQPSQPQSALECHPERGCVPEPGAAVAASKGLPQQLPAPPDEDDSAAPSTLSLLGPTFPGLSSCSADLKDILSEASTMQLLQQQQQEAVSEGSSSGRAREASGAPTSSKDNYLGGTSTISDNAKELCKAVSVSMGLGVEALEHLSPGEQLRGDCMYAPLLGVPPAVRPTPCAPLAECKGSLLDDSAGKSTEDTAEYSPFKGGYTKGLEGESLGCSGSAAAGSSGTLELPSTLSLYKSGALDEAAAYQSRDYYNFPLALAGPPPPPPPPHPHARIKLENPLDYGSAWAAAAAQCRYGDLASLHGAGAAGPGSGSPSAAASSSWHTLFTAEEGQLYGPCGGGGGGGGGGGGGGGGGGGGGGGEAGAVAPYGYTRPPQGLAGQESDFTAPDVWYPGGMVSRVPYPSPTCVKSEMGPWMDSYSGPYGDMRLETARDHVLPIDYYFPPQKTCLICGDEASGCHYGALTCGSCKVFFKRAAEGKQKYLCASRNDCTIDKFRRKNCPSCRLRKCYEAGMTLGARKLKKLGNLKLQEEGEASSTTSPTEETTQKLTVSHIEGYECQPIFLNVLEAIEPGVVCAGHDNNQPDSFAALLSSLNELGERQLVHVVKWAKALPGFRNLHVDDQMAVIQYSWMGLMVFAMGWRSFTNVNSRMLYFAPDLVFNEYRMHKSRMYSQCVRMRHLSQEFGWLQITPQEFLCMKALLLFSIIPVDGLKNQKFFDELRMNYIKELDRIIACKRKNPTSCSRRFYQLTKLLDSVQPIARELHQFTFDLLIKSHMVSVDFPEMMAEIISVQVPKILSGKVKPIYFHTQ
# Method in brief: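 Luminescence from an AR/GR-responsive MMTV-luciferase construct in MDA-kb2 breast carcinoma cells, read 30 min after ONE-Glo, following 16 hr co-treatment with compounds and 0.5 nM R1881.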
compound,measurement,setting,value
CC[C@H](O)C(C[C@H](C)N(C)C)(c1ccccc1)c1ccccc1,outcome,[1],inactive
same,Potency,[2],inactive
same,Potency,[3],inactive
same,Potency,[4],inactive
same,Potency,[5],inactive
same,Potency,[6],inactive
same,outcome,[7],inactive
same,Potency,[8],inactive
same,outcome,[9],inactive
same,Potency,[10],inactive
same,Potency,[11],inactive
same,outcome,[12],inactive
Clc1nc(Cl)nc(Nc2ccccc2Cl)n1,outcome,[1],inactive
same,Potency,[2],inactive
same,Potency,[3],inactive
same,Potency,[4],inactive
same,Potency,[5],inactive
same,Potency,[6],inactive
same,outcome,[7],inactive
same,Potency,[8],inactive
same,outcome,[9],inactive
same,Potency,[10],inactive
same,Potency,[13],inactive
same,Potency,[11],inactive
same,outcome,[12],inactive
same,Potency,[14],inactive
same,Potency,[15],inactive
C=CCc1cc(OC)c2c(c1)OCO2,outcome,[1],inactive
same,outcome,[16],inactive
same,Potency,[3],inactive
same,Potency,[17],inactive
same,Potency,[4],inactive
same,Potency,[18],inactive
same,outcome,[7],inactive
same,Potency,[8],inactive
same,outcome,[9],inactive
same,Potency,[10],inactive
same,Potency,[11],inactive
same,outcome,[12],inactive
same,Potency,[14],inactive
same,Potency,[15],inactive
Oc1ccc2c3c1O[C@H]1[C@@H](O)C=C[C@H]4[C@@H](C2)NCC[C@@]341,Potency,[2],inactive
same,outcome,[16],inactive
same,Potency,[3],inactive
same,Potency,[17],inactive
same,Potency,[4],inactive
same,Potency,[18],inactive
same,Potency,[5],inactive
same,Potency,[6],inactive
same,outcome,[7],inactive
same,Potency,[8],inactive
same,outcome,[9],inactive
same,Potency,[10],inactive
same,Potency,[19],inactive
same,Potency,[11],inactive
same,outcome,[12],inactive
same,Potency,[14],28.1 µM (active)
O=C1C2CC=CCC2C(=O)N1SC(Cl)(Cl)Cl (stereo not drawn),outcome,[1],inactive
same,Potency,[2],21.5 µM (active)
same,Potency,[3],inactive and 9.61 µM (active)
same,Potency,[17],inactive
same,Potency,[18],43.5 µM (active) and 3.41 µM (active)
same,Potency,[5],27.1 µM (active)
same,Potency,[6],inactive
same,outcome,[7],inactive
same,Potency,[8],inactive
same,outcome,[9],inactive
same,Potency,[10],inactive and 16.9 µM (active)
same,Potency,[13],inactive and 26.9 µM (active)
same,Potency,[19],inactive
same,Potency,[11],inactive
same,outcome,[12],inactive
same,Potency,[14],inactive and 13.5 µM (active)
same,Potency,[15],inactive and 13.5 µM (active)
CCOP(=S)(OCC)SCCl,outcome,[16],inactive
same,Potency,[3],inactive
same,Potency,[17],inactive
same,Potency,[4],inactive
same,Potency,[18],inactive
same,Potency,[5],inactive
same,Potency,[6],inactive
same,outcome,[7],inactive
same,Potency,[8],inactive
same,outcome,[9],inactive
same,Potency,[10],inactive
same,Potency,[20],inactive
same,Potency,[13],inactive
same,Potency,[11],inactive
same,outcome,[12],inactive
same,Potency,[14],inactive
same,Potency,[15],inactive
CCCCCCCC(=O)Cl,Potency,[2],inactive
same,outcome,[16],inactive
same,Potency,[3],inactive
same,Potency,[4],inactive
same,Potency,[6],inactive
same,outcome,[7],inactive
same,Potency,[8],inactive
same,outcome,[9],inactive
same,Potency,[10],inactive
same,Potency,[13],inactive
same,Potency,[11],inactive
same,outcome,[12],inactive
same,Potency,[14],inactive
same,Potency,[15],inactive
CCCCCCCCSC(=O)Oc1cc(Cl)nnc1-c1ccccc1,Potency,[2],inactive
same,outcome,[16],inactive
same,Potency,[3],inactive
same,Potency,[17],inactive
same,Potency,[4],inactive
same,Potency,[18],inactive
same,Potency,[5],inactive
same,Potency,[6],inactive
same,outcome,[7],inactive
same,Potency,[8],inactive
same,outcome,[9],inactive
same,Potency,[10],inactive
same,Potency,[11],inactive
same,outcome,[12],inactive
same,Potency,[14],inactive
same,Potency,[15],inactive
COP(=O)(O)OC,Potency,[2],inactive
same,outcome,[16],inactive
same,Potency,[3],inactive
same,Potency,[4],inactive
same,Potency,[18],inactive
same,Potency,[5],inactive
same,Potency,[6],inactive
same,outcome,[7],inactive
same,Potency,[8],inactive
same,outcome,[9],inactive
same,Potency,[10],inactive
same,Potency,[20],inactive
same,Potency,[13],inactive
same,Potency,[11],inactive
same,outcome,[12],inactive
same,Potency,[14],inactive
same,Potency,[15],inactive
CCNP(=S)(OC)O/C(C)=C/C(=O)OC(C)C (stereo not drawn),Potency,[2],inactive
same,outcome,[16],inactive
same,Potency,[3],inactive
same,Potency,[4],inactive
same,Potency,[18],inactive
same,Potency,[5],inactive
same,outcome,[7],inactive
same,Potency,[8],inactive
same,outcome,[9],inactive
same,Potency,[10],inactive
same,outcome,[12],inactive
same,Potency,[14],inactive
same,Potency,[15],inactive
O=CCCl,Potency,[2],inactive
same,outcome,[16],inactive
same,Potency,[3],inactive
same,Potency,[17],inactive
same,Potency,[4],inactive
same,Potency,[18],inactive
same,Potency,[5],inactive
same,outcome,[7],inactive
same,Potency,[8],inactive
same,outcome,[9],inactive
same,Potency,[10],inactive
same,Potency,[13],inactive
same,Potency,[11],inactive
same,outcome,[12],inactive
same,Potency,[14],inactive
same,Potency,[15],inactive
BrCc1ccc(Br)cc1,Potency,[2],inactive
same,outcome,[16],inactive
same,Potency,[3],inactive
same,Potency,[4],inactive
same,Potency,[18],inactive
same,Potency,[5],inactive
same,Potency,[6],inactive
same,outcome,[7],inactive
same,Potency,[8],inactive
same,outcome,[9],inactive
same,Potency,[10],inactive
same,Potency,[20],inactive
same,Potency,[11],inactive
same,outcome,[12],inactive
same,Potency,[14],inactive
same,Potency,[15],inactive
CCN(CCO)CCn1c(Cc2ccccc2)nc2c1c(=O)n(C)c(=O)n2C,Potency,[2],inactive
same,outcome,[16],inactive
same,Potency,[3],inactive
same,Potency,[17],inactive
same,Potency,[4],inactive
same,Potency,[5],inactive
same,Potency,[6],inactive
same,outcome,[7],inactive
same,Potency,[8],inactive
same,outcome,[9],inactive
same,Potency,[10],inactive
same,Potency,[13],inactive
same,PLD induction,[19],-2.9% [at 7.66 µM] (inactive)
same,Potency,[11],inactive
same,outcome,[12],inactive
same,Potency,[14],inactive
same,Potency,[15],inactive
CON(C)C(=O)Nc1ccc(Br)cc1,Potency,[2],inactive
same,outcome,[16],inactive
same,Potency,[3],inactive
same,Potency,[17],inactive
same,Potency,[4],inactive
same,Potency,[18],inactive
same,Potency,[5],inactive
same,outcome,[7],inactive
same,Potency,[8],inactive
same,outcome,[9],inactive
same,Potency,[10],inactive
same,Potency,[11],24.3 µM (active)
same,outcome,[12],inactive
same,Potency,[14],inactive
same,Potency,[15],inactive
CCc1ccc(C2CCNCC2)cc1,Potency,[2],inactive
same,Potency,[3],inactive
same,Potency,[17],inactive
same,Potency,[18],inactive
same,Potency,[5],inactive
same,Potency,[6],inactive
same,outcome,[7],inactive
same,Potency,[8],inactive
same,outcome,[9],inactive
same,Potency,[10],inactive
same,Potency,[20],inactive
same,Potency,[13],inactive
same,Potency,[11],inactive
same,outcome,[12],inactive
same,Potency,[14],inactive
same,Potency,[15],inactive
CC1=C2[C@H]3OC(=O)[C@@H](C)[C@@H]3CC[C@@]2(C)C=CC1=O,Potency,[2],inactive
same,Potency,[3],inactive
same,Potency,[17],inactive
same,Potency,[4],inactive
same,Potency,[18],inactive
same,Potency,[5],inactive
same,Potency,[6],inactive
same,outcome,[7],inactive
same,Potency,[8],inactive
same,outcome,[9],inactive
same,Potency,[10],inactive
same,Potency,[19],inactive
same,Potency,[11],inactive
same,outcome,[12],inactive
same,Potency,[14],inactive
CC(C)[N+](C)(CCC(C(N)=O)(c1ccccc1)c1ccccc1)C(C)C,Potency,[2],inactive
same,Potency,[3],inactive
same,Potency,[17],inactive
same,Potency,[4],inactive
same,Potency,[18],inactive
same,Potency,[5],inactive
same,Potency,[6],inactive
same,outcome,[7],inactive
same,Potency,[8],inactive
same,outcome,[9],inactive
same,Potency,[10],inactive
same,Potency,[13],inactive
same,Potency,[19],inactive
same,Potency,[11],inactive
same,outcome,[12],inactive
same,Potency,[14],inactive
same,Potency,[15],inactive
